Laboratory results reported in the antibiotic and cytotoxicity screens of Wong et al. (2023).
The whole screen tested about 39,000 compounds, of which about 3,300 (8.5%) were called active. The entries come from a sample that favours actives as a whole.

System: HepG2
Assay: cytotoxicity call (relative viability < 0.9)
Settings: 10 µM

SMILES	cytotoxicity call
COCC(=O)Nc1ccc2c(c1)C(=O)N(C)[C@@H]1CC[C@@H](CC(=O)N3CCc4ccccc4C3)O[C@@H]1CO2	inactive
CN1CCCC1c1cccnc1.O=C(O)C(O)C(O)C(=O)O.O=C(O)C(O)C(O)C(=O)O (stereo unspecified)	inactive
CCOC(=O)c1cnn2c(=O)cc(C)[nH]c12	inactive
CO[C@@H]1CN(C)C(=O)c2cc(NS(C)(=O)=O)ccc2OC[C@H](C)N(C(=O)C2CCCCC2)C[C@@H]1C	active
CN(C)CCCNC(=O)C[C@@H]1CC[C@H](NS(=O)(=O)c2ccccc2)[C@H](CO)O1	inactive
C[C@H]1CCCCO[C@H](CN(C)Cc2ccc(C(F)(F)F)cc2)[C@@H](C)CN([C@@H](C)CO)C(=O)c2cc(NC(=O)Nc3ccc(F)cc3)ccc2O1	active
NCCC[C@H](NC(=O)[C@@H]1CCCN1C(=O)[C@@H]1CSSC[C@H](N)C(=O)N[C@@H](Cc2ccc(O)cc2)C(=O)N[C@@H](Cc2ccccc2)C(=O)N[C@@H](CCC(N)=O)C(=O)N[C@@H](CC(N)=O)C(=O)N1)C(=O)NCC(N)=O	active
Cn1cnc(CCNC(=O)C[C@H]2CC[C@@H]3[C@H](COC[C@@H](O)CN3C(=O)Nc3ccc(Cl)cc3)O2)c1	inactive
COc1ccc2c3c([nH]c2c1)[C@H](CO)N(Cc1ccc(cc1)Cl)C[C@]13CCN(CC1)Cc1ccccc1	active
C[C@@H]1CN([C@@H](C)CO)C(=O)c2cc(NS(=O)(=O)c3ccc(Cl)cc3)ccc2O[C@@H]1CN(C)Cc1ccc(Oc2ccccc2)cc1	active
C[C@@H]1CCCCO[C@H](CN(C)Cc2ccc3c(c2)OCO3)[C@H](C)CN([C@H](C)CO)C(=O)c2cc(NC(=O)Nc3cccc4ccccc34)ccc2O1	inactive
O=C(O)c1ccc(OC[C@@H](O)CO[C@H](COc2ccc(C(=O)O)cc2)Cn2c3ccccc3c3ccccc32)cc1	inactive
C[C@@H]1CN([C@@H](C)CO)C(=O)c2cccc(NC(=O)c3cnccn3)c2O[C@H]1CN(C)C(=O)Nc1ccc2c(c1)OCO2	inactive
CC(=O)c1cccc(C(F)(F)F)c1	inactive
CO[C@H]1CN(C)C(=O)c2cc(NC(=O)Nc3ccccc3)ccc2OC[C@H](C)N(C(=O)CN(C)C)C[C@H]1C	inactive
C[C@@H]1CCCCO[C@H](CN(C)Cc2ccc(C(F)(F)F)cc2)[C@@H](C)CN([C@H](C)CO)C(=O)c2cc(NS(=O)(=O)c3cn(C)cn3)ccc2O1	inactive
COc1ccc2c3c([nH]c2c1)[C@H](CO)N(Cc1ccc(cc1)Cl)C[C@]13CCN(CC1)Cc1nccs1	inactive
N=C(N)NCCC[C@@H]1NC(=O)[C@@H](N)CSSC[C@@H](C(=O)O)NC(=O)[C@H](CC(=O)O)NC(=O)[C@@H]2CCCN2C(=O)CNC(=O)[C@H](CCCCN)NC(=O)[C@H](CC(=O)O)NC(=O)CNC1=O	inactive
CNC[C@H]1Oc2ccc(NC(=O)Cn3cnnn3)cc2CC(=O)N([C@H](C)CO)C[C@@H]1C	inactive
N#C[C@@H]1[C@@H](c2ccc(C#Cc3ccccn3)cc2)[C@H](CO)N1C(=O)CN1CCOCC1	inactive
O=C(N[C@H]1CC[C@H](CCn2cc(C3(O)CCCC3)nn2)O[C@@H]1CO)C1CCOCC1	inactive
C[C@@H]1CN([C@H](C)CO)C(=O)c2cccc(NS(=O)(=O)c3ccc(F)cc3)c2O[C@H]1CN(C)S(=O)(=O)c1ccc(F)cc1	inactive

SMILES	cytotoxicity call
COc1ccc(NC(=O)N(C)C[C@@H]2OCCCC[C@@H](C)Oc3ccc(NS(=O)(=O)c4ccc(C)cc4)cc3C(=O)N([C@H](C)CO)C[C@H]2C)cc1	inactive
C[C@H]1CCCCO[C@H](CN(C)S(=O)(=O)c2ccc(Cl)cc2)[C@@H](C)CN([C@@H](C)CO)C(=O)c2cc(NC(=O)Nc3ccc(C(F)(F)F)cc3)ccc2O1	inactive
O=C(N[C@H](c1ccc(Cl)cc1)c1cnccn1)C1CCN(Cc2ccc(Oc3ccccc3)cc2)CC1	active
O=C(C[C@H]1C[C@@H]2c3cc(NC(=O)Nc4ccc(C(F)(F)F)cc4)ccc3O[C@@H]2[C@@H](CO)O1)NC1CCCCC1	inactive
C[C@@H]1CN([C@H](C)CO)C(=O)c2cc(NC(=O)Cn3cnnn3)ccc2O[C@H]1CN(C)S(=O)(=O)c1ccc(F)cc1	inactive
NC[C@@H](O)c1ccsc1	inactive
CN(C)CCCNC(=O)C[C@@H]1CC[C@@H]2[C@@H](COc3ccc(NC(=O)c4ccccc4F)cc3C(=O)N2C)O1	inactive
C[C@H]1CN([C@@H](C)CO)C(=O)Cc2cc(NC(=O)Nc3ccc(F)cc3)ccc2O[C@H]1CN(C)Cc1ccc(C(F)(F)F)cc1	active
C[C@@H]1CN([C@H](C)CO)C(=O)c2cccc(NC(=O)Nc3ccc4c(c3)OCO4)c2O[C@H]1CN(C)S(C)(=O)=O	inactive
C[C@@H]1CN([C@@H](C)CO)C(=O)c2cccc(NS(=O)(=O)c3ccc(F)cc3)c2O[C@@H]1CN(C)Cc1ccc(-c2ccccc2)cc1	active
CC(C)N(CCCNC(=O)Nc1ccc(C(C)(C)C)cc1)C[C@H]1O[C@@H](n2cnc3c(N)ncnc32)[C@@H](O)[C@H]1O	inactive
COc1ccc(C[C@H](N)C(=O)N[C@H]2[C@@H](O)[C@H](n3cnc4c(N(C)C)ncnc43)O[C@@H]2CO)cc1	active
Clc1ccc(/C=C/C2=Nc3cccc4cccc(c34)N2)cc1	inactive
O=C(O)C[C@@H]1C=C[C@@H](NC(=O)c2ccncc2)[C@H](CO)O1	inactive
C[C@H]1CN([C@@H](C)CO)S(=O)(=O)c2ccc(C#Cc3ccc(F)cc3)cc2O[C@@H]1CN(C)S(=O)(=O)c1ccc(F)cc1	inactive
COC(=O)[C@@H]1CC(=O)N(C(C)C)C1	inactive
C[C@@H]1CCCCO[C@@H](CN(C)C(=O)NC2CCCCC2)[C@H](C)CN([C@H](C)CO)C(=O)c2cc(NC(=O)CCC(F)(F)F)ccc2O1	inactive
CC(=O)c1cc2c(cc1O)OC(C)(C)C=C2	inactive
C[C@@H]1CCCCO[C@H](CN(C)S(=O)(=O)c2ccc(Cl)cc2)[C@@H](C)CN([C@H](C)CO)C(=O)c2cc(NC(=O)c3ccccc3)ccc2O1	inactive
CCOP(=O)(CC(=O)O[C@H]1[C@@H]2OC(=O)[C@@H](Cc3ccc4ccccc4c3)C/C=C\C[C@H](Cc3ccc4ccccc4c3)C(=O)O[C@H]2[C@@H](OC)O[C@@H]1COC(=O)NCCCCCC(=O)NO)OCC	inactive
Cc1noc(C)c1NC(=O)N(C)C[C@H]1Oc2ccc(NC(=O)C3CC3)cc2C(=O)N([C@H](C)CO)C[C@@H]1C	inactive
C[C@@H]1CCCCO[C@@H](CN(C)C(=O)c2ccccc2)[C@H](C)CN([C@@H](C)CO)C(=O)c2cc(NS(=O)(=O)c3ccccc3)ccc2O1	inactive

SMILES	cytotoxicity call
C[C@@H]1CN([C@H](C)CO)C(=O)c2cc(NC(=O)C3CCCCC3)ccc2O[C@H]1CN(C)Cc1ccc(Oc2ccccc2)cc1	inactive
COc1ccc(S(=O)(=O)Nc2ccc3c(c2)C(=O)N([C@@H](C)CO)C[C@@H](C)[C@@H](CN(C)Cc2ccc(-c4ccccc4)cc2)O3)cc1	active
COc1ccc(NC(=O)Nc2ccc3c(c2)C(=O)N([C@@H](C)CO)C[C@H](C)[C@H](CN(C)Cc2ccc4c(c2)OCO4)OCCCC[C@H](C)O3)cc1	inactive
C[C@H]1CN([C@@H](C)CO)C(=O)c2cccc(NS(=O)(=O)c3cn(C)cn3)c2O[C@H]1CN(C)C(=O)NC1CCCCC1	inactive
COc1ccccc1-c1ccc2c(c1)O[C@@H](CN(C)C(=O)c1ccncc1)[C@H](C)CN([C@@H](C)CO)S2(=O)=O	inactive
COc1ccc(NC(=O)N(C)C[C@H]2OCCCC[C@@H](C)Oc3ccc(NC(=O)Nc4ccccc4)cc3C(=O)N([C@H](C)CO)C[C@@H]2C)cc1	active
C[C@H]1CN([C@@H](C)CO)C(=O)c2cc(NS(=O)(=O)c3ccc(Cl)cc3)ccc2O[C@H]1CN(C)Cc1ccc(-c2ccccc2)cc1	inactive
C=C(C)[C@@H]1CC[C@]2(COC(C)=O)CC[C@]3(C)[C@H](CC[C@@H]4[C@@]5(C)CC[C@H](OC(C)=O)C(C)(C)[C@@H]5CC[C@]43C)[C@@H]12	inactive
Cc1ccc(S(=O)(=O)Nc2cccc3c2O[C@@H](CN(C)Cc2ccc(-c4ccccc4)cc2)[C@H](C)CN([C@H](C)CO)C3=O)cc1	inactive
COc1ccc(S(=O)(=O)Nc2ccc3c(c2)C(=O)N([C@@H](C)CO)C[C@H](C)[C@@H](CN(C)C(=O)Nc2ccc4c(c2)OCO4)OCCCC[C@@H](C)O3)cc1	inactive
O=C(C[C@@H]1CC[C@H]2[C@@H](COC[C@@H](O)CN2C(=O)c2ccccn2)O1)NC1CCC1	inactive
C[C@@H]1CCCCO[C@@H](CN(C)S(=O)(=O)c2ccc(Cl)cc2)[C@@H](C)CN([C@H](C)CO)C(=O)c2cc(NC(=O)NC3CCCCC3)ccc2O1	inactive
O=C(C[C@@H]1CC[C@H]2[C@@H](COC[C@@H](O)CN2S(=O)(=O)c2ccc(F)cc2)O1)N[C@@H]1CCN(Cc2ccccc2)C1	inactive
C[C@@H]1CN([C@@H](C)CO)C(=O)c2cc(NC(=O)Nc3ccc4c(c3)OCO4)ccc2O[C@H]1CN(C)C(=O)Nc1cccc2ccccc12	inactive
Cc1ccc2c(=O)c3ccccc3n(CCCN)c2c1C	active
C[C@@H]1CCCCO[C@H](CN(C)C(=O)Nc2ccc(C(F)(F)F)cc2)[C@H](C)CN([C@@H](C)CO)C(=O)c2cc(NS(=O)(=O)c3cccs3)ccc2O1	inactive
Cc1noc(C)c1S(=O)(=O)Nc1ccc2c(c1)CC(=O)N([C@@H](C)CO)C[C@@H](C)[C@H](CN(C)C(=O)Nc1ccccc1)O2	inactive
O=C(C[C@H]1CC[C@@H]2[C@H](COC[C@H](O)CN2C(=O)C2CC2)O1)NCc1ccncc1	inactive
Cc1ccc(S(=O)(=O)Nc2ccc3c(c2)C(=O)N([C@H](C)CO)C[C@@H](C)[C@@H](CN(C)C(=O)c2ccccc2)OCCCC[C@@H](C)O3)cc1	inactive
Cc1ccc(S(=O)(=O)N(C)C[C@H]2Oc3cc(C#Cc4ccncc4)ccc3S(=O)(=O)N([C@H](C)CO)C[C@H]2C)cc1	active
